Screening data: PubChem BioAssay, National Center for Advancing Translational Sciences (NCATS)
Pol eta inh – blocks human DNA polymerase eta activity; Potency, µM (doses to about 114 µM), inactives show at the top dose activity change, negative = inhibition, hits mostly inhibitors; AID 588591; actives 1.2% (n = 390,000); recombinant Pol eta, fluorescent DNA replication assay; Q9Y253; further: on the % scale 0 is the no-effect control and ±100 the full control effect
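Pol eta (10 nM) was preincubated with compounds for 15 min at room temperature, after which fluorescent replication substrate (50 nM final) was added to start the reaction. Fluorescence was read kinetically at 0 and 10 min.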
POLI inh – blocks human DNA polymerase iota activity. Pol iota fluorescent replication assay, 10 min. AID 588590. Q9UNA4. Potency, µM (series often up to 115 µM), inactives show at the highest dose activity, negative = inhibition, actives largely listed as inhibitors. actives 1% (n = 390,000)
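Pol iota at 10 nM preincubated 15 min with compounds at room temperature; reaction started with fluorescent substrate, 50 nM final. Fluorescence read kinetically at 0 and 10 min; buffer-only wells as negative control.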
POLK inh – blocks human DNA polymerase kappa activity; Q9UBT6; purified Pol kappa, fluorescent DNA synthesis assay, 10 min; actives 0.53% (n = 400,000); AID 588579; Potency, µM (highest dose often 107 µM), for inactives: top-dose activity, negative = inhibition, actives largely listed as inhibitors; further: on the % scale 0 is the no-effect control and ±100 the full control effect
Target sequence (Q9UBT6 whole entry, looked up): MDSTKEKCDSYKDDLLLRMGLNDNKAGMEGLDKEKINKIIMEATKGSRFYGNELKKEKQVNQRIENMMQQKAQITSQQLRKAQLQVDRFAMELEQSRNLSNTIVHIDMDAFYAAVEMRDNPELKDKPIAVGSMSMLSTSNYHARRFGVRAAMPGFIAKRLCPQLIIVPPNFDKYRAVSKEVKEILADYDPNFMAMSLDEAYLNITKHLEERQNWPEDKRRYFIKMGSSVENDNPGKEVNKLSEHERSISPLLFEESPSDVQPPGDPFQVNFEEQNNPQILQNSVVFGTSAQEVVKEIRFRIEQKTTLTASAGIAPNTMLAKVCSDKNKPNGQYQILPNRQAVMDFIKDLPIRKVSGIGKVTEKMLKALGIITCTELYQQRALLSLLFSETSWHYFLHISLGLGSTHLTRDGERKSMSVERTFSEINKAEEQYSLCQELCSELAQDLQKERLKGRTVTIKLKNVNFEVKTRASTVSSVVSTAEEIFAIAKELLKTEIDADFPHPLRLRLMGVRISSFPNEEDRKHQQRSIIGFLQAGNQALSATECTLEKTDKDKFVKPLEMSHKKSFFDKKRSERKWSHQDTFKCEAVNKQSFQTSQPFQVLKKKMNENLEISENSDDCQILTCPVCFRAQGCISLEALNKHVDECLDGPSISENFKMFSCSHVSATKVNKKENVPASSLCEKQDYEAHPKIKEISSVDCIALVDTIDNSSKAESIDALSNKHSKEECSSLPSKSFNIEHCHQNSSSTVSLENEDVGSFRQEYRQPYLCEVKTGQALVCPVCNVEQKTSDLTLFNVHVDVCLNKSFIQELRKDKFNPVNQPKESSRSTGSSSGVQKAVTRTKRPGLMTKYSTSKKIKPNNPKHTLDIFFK
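Here, compound and 10 nM enzyme are combined for 15 min at room temperature; adding 50 nM substrate (final) starts DNA synthesis, tracked by fluorescence at 0 and 10 min against buffer-only wells.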
FEN1 inhibitor – inhibitors of human flap endonuclease 1 | Recombinant FEN1 flap cleavage, fluorescence, 15 min | actives 0.35% (n = 390,000) | P39748 | Potency, µM (series often up to 114 µM), for inactives: at the highest dose activity change, negative = inhibition, most hits filed as inhibitors; further: on the % scale 0 is the no-effect control and ±100 the full control effect; nearly all actives have a fitted effect of over 65% in size
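With each library titrated from low to high concentration, compounds met 10 nM FEN1 for 15 min at room temperature before 50 nM substrate was added; readings at 0 and 15 min fed four-parameter Hill curve fits.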
Pol beta inh – inhibitors of human DNA polymerase beta | P06746 | Pol beta primer extension/strand displacement, fluorescence kinetic | Potency, µM (doses to about 114 µM), for the others: top-dose activity change, negative = inhibition, hits mostly inhibitors | actives 1.3% (n = 340,000) | AID 485314; further: on the % scale 0 is the no-effect control and ±100 the full control effect
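Pol beta (10 nM) was preincubated with compound for 15 min at room temperature. The reaction was then started with 50 nM substrate and read immediately and after a further 10 min at room temperature.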
WRN helicase inh – WRN helicase (human) inhibition; Q14191; WRN helicase unwinding, fluorescent forked duplex, kinetic; Potency, µM (series often up to 114 µM), for inactives: at the top dose activity change, negative = inhibition, actives largely listed as inhibitors; actives 0.46% (n = 360,000); AID 651768; further: on the % scale 0 is the no-effect control and ±100 the full control effect; nearly all actives have a fitted effect of over 55% in size
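WRN at 20 nM final was preincubated with compound for 15 min at room temperature; reaction started with 100 nM forked duplex oligonucleotide carrying fluorophore and quencher plus 2 mM ATP (final). Unwinding followed kinetically by red fluorescence (ex 525/em 598 nm).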
Active calls of the source: *; ? = inconclusive; nt = no result shown; [ ] = remark or other dose. Shown are actives, neighbours in structure and some others; about 2.4% of the full set was active somewhere. The call rests on the fitted dose curve; in most records, active means well fitted curve in the direction sought with a large enough effect; inconclusive means small, poorly fitted or top-dose-only effect, or another doubt; inactive means no such curve, though single readings can be large; an effect the other way counts as inactive or inconclusive. Potency means the concentration at half of the fitted maximal effect.

SMILES	Pol eta inh	POLI inh	POLK inh	FEN1 inhibitor	Pol beta inh	WRN helicase inh
COc1ccccc1NC(=O)C(C)OC(=O)C1CC(=O)N(c2ccc3c(c2)OCCO3)C1 (configuration not stated)	-5%	39%	-1%	1%	36%	-8%
O=C(Nc1ccc2oc(-c3ccccc3F)nc2c1)c1ccccc1Cl	-15%	16%	-25%	-16%	7%	nt
O=C(c1ccc(Cl)c(S(=O)(=O)Nc2ccccc2C(=O)N2CCc3ccccc3C2)c1)N1CCc2ccccc2C1	40µM*	32%	-33%	-6%	13%	-9%[11.6 µM]
CCCN1CCC(=O)N(C(CSc2ccc(C)cc2)CC(C)C)CC1 (configuration not stated)	nt	-18%	-5%	-17%	nt	nt
CCCCOc1cc(NCc2ccccc2)c2ncn(C(C)C)c2c1	-19%	?	-23%	-20%	nt	-4%
Cc1cccc(C)c1Nc1nc2ccccc2o1	-26%	24%	4%	16%	-8%	1%
CC(C)(C)c1cc(CN2CCN(CCO)CC2)cc(C(C)(C)C)c1O	-1%	-14%	0%	-16%	0.89µM*	-5%
Cc1ccccc1CSCC(=O)NC(=O)NCc1ccco1	?	32µM*	?	-22%	11µM*	?
COc1ccccc1CNS(=O)(=O)c1ccc2[nH]cc(C(=O)O)c(=O)c2c1	3.2µM*	?	79µM*	14%	28µM*	-24%
O=C1c2c(O)cc(O)cc2O[C@H](c2ccc(O)cc2)[C@H]1O	-12%	-15%	8%	10%	nt	2%
CCN(c1ccc(N=Cc2c(O)n(Cc3ccc(OC)cc3)c(=O)c3ccccc23)cc1)C(C)C	-6%	77%	-8%	-27%	1%	40µM*
COCCCNC(=O)C1CC(=O)N(CCc2ccc(OC)c(OC)c2)C1 (configuration not stated)	32µM*	-4%	-18%	-12%	0%	-12%
O=c1c(=O)n(Cc2ccc(Cl)cc2)ccn1Cc1ccc(F)cc1	-7%	0%	-19%	14%	2%	nt
OCC[N+]1(CCc2ccccc2)CCOCC1	nt	1%	5%	10%	nt	nt
COc1ccc(S(=O)(=O)N2CN(Cc3ccco3)c3nc4ccccc4nc32)cc1	79µM*	?	-9%	-4%	-11%	56µM*
O=c1cc(-c2ccccc2Cl)oc2c(NS(=O)(=O)c3cccc4nsnc34)ccc(O)c12	-3%	?	-7%	-10%	9%	-1%
Cc1ccnc2ccc(Br)cc12	nt	29%	-3%	19%	nt	nt
O=C(Nc1nnc(S(=O)(=O)N2CCc3ccccc32)s1)c1ccccc1Cl	-16%	27%	1%	5%	-9%	nt
O=C(NCc1ccco1)c1cnc2ccccn2c1=O	1%	-10%	-23%	-9%	-1%	2%
c1ccc2nccnc2c1	nt	-20%	-2%	-19%	nt	nt
COc1ccc(CC(=O)Nc2cc(-c3nc4cccnc4s3)ccc2C)cc1	-7%	25%	-15%	-17%	14%	nt
CC1CCCCN1CCCNC(=O)Cn1ncc2c3ccccc3n(Cc3ccccc3)c2c1=O (configuration not stated)	-18%	25%	-7%	4%	0%	nt
O=C(Nc1ccccc1N1CCCCC1)c1cccc(Cl)c1	-15%	41%	-16%	3%	1%	-12%
CCOc1ccc2oc(C(=O)N3CCN(c4ccccn4)CC3)c(C)c2c1	20µM*	?	-9%	2%	?	-21%
CC(C)OC(=O)C1Cc2ccccc2CN1S(=O)(=O)c1cccs1 (configuration not stated)	?	?	-31%	6%	32µM*	-2%[11.6 µM]
SMILES	Pol eta inh	POLI inh	POLK inh	FEN1 inhibitor	Pol beta inh	WRN helicase inh
c1nc(SSc2ncnc3nc[nH]c23)c2[nH]cnc2n1	-11%	?	-5%	1%	nt	40µM*
O=C(COc1ccccc1C(=O)Nc1ccccc1F)Nc1ccc(Br)cc1	nt	16%	3%	3%	nt	nt
Cc1ccccc1Nc1nn2c(=O)c3ccc(C(=O)NCc4cccs4)cc3nc2s1	?	79µM*	-1%[60.1 µM]	9%	20µM*	nt
CC(C)CC(NC(=O)/C(=C\c1ccco1)NC(=O)c1ccco1)C(=O)O (configuration not stated)	-5%	20%	-13%	6%	1%	3%
COc1cc([C@H]2OC[C@H]3[C@@H]2CO[C@H]3c2ccc(O)c(OC)c2)ccc1O	-15%	30%	-5%	-18%	nt	-1%
C#Cc1ccc([C@@H]2C=C(C(=O)O)O[C@H](OCc3ccc(CO)cc3)C2)cc1	40µM*	?	?	12%	22µM*	-31%
CN1C(=O)CC(c2ccccc2)CC1=O	-3%	-42%	-2%	-10%	nt	-4%
CCOC(=O)N1CCN(C(=O)CSCc2nc(-c3ccccc3F)oc2C)CC1	-8%	89µM*	-4%	-1%	30%	2%
Nc1nc2ncc(=O)[nH]c2c(=O)[nH]1	nt	nt	-9%[60.1 µM]	nt	nt	nt
O=C(CCCOc1ccc(Cl)cc1Cl)N1CCc2ccccc2C1	-16%	-17%	-6%	-12%	-1%	-20%
O=c1ncccn1[C@@H]1O[C@H](CO)[C@@H](O)[C@H]1O	nt	nt	7%[60.1 µM]	nt	nt	nt
